{"source": "paper PMC6664820", "about": "“Novel natural and synthetic inhibitors of solute carriers SGLT1 and SGLT2” (Pharmacology Research & Perspectives, 2019)", "note": "Hit rate of the full screen: of about 1,900 compounds, about 40 (2%) showed an effect of 50% or more. The sample as a whole holds a higher share of strong results than the screen did.", "data": [{"target": "human SGLT1 (hSGLT1) (human, UniProt P13866)", "sequence (P13866 whole entry, looked up)": "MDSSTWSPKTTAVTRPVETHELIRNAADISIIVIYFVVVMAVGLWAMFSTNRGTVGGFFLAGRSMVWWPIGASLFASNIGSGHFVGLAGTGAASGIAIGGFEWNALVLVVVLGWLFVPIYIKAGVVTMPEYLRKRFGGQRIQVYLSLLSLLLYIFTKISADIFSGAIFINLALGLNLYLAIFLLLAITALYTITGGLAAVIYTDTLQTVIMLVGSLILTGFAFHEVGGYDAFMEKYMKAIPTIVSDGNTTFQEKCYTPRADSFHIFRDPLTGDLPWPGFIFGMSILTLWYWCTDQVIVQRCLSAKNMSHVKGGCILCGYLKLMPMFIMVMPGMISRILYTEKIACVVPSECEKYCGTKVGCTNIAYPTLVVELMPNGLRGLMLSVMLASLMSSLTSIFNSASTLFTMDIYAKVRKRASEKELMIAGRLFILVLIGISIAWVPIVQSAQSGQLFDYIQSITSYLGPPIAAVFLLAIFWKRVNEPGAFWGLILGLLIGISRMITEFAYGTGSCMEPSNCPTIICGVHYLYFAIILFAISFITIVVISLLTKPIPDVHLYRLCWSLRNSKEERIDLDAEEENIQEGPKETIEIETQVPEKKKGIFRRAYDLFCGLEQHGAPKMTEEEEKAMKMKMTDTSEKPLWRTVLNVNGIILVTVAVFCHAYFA", "assay": "primary screen, percent of control activity; higher = less effect of the substance", "design": "single well", "conditions": "50 µM", "procedure": "Two days before the assay, CHO‐wild type and CHO‐hSGLT1 cells were seeded in maintenance medium at 25 000 cells/well in clear‐bottom black 96‐well cell culture plates. Before the assay, cells were washed 3 times with 150 μL/well D‐glucose free DMEM with 0.3% (w/v) BSA. Library compounds at 50 μmol/L (singlicate) prepared in D‐glucose free DMEM with 160 μmol/L 1‐NBD‐glucose and 0.3% (w/v) BSA and negative controls (triplicate) were added at 100 μL/well and placed in a humidified incubator at 37°C with 5% CO2 for 90 minutes. Next, cells were washed 3 times with DMEM with 0.3% (w/v) BSA (150 μL/well). Care was taken to remove all medium after the last wash. Finally, 1‐NBD‐glucose was extracted from the cells by adding 10 μL/well isopropanol and orbital shaking for 5 minutes at 600 rpm, followed by incubation in the dark for 30 minutes. Fluorescence was measured on a Tecan Infinite M200 Microplate Reader (Tecan, Männedorf, Switzerland) with excitation at 445 nm and emission at 525 nm. The amount of 1‐NBD‐glucose taken up by the CHO‐wild type or CHO‐hSGLT1 cells in the presence or absence of test compounds was interpolated from 1‐NBD‐glucose calibration standards. The background uptake by CHO‐wild type was subtracted from the uptake by CHO‐hSGLT1. Background corrected uptake with test compound was expressed as a percentage of corrected uptake without test compound.", "units": {"NORMALIZED SGLT1 ACTIVITY (%)": "%"}, "values": [{"smiles": "CC1(C)C(=O)C=C[C@@]2(C)C1C[C@@H](O)[C@]1(C)C2CC[C@@]2(C)[C@H](c3ccoc3)OC(=O)[C@H]3O[C@]321", "note": "(stereo partly drawn)", "NORMALIZED SGLT1 ACTIVITY (%)": 103}, {"smiles": "CNC[C@@H](O)c1ccc(O)c(O)c1.O=C(O)C(O)C(O)C(=O)O", "NORMALIZED SGLT1 ACTIVITY (%)": 105}, {"smiles": "COC(=O)[C@H]1[C@H]2C[C@H]3c4[nH]c5ccccc5c4CCN3C[C@H]2CC[C@@H]1O.Cl", "NORMALIZED SGLT1 ACTIVITY (%)": 110}, {"smiles": "CC(COc1ccccc1)N(CCCl)Cc1ccccc1.Cl", "note": "(stereo not drawn)", "NORMALIZED SGLT1 ACTIVITY (%)": 35}, {"smiles": "CC(CN(C)C)CN1c2ccccc2Sc2ccccc21.O=C(O)C(O)C(O)C(=O)O", "note": "(stereo not drawn)", "NORMALIZED SGLT1 ACTIVITY (%)": 45}, {"smiles": "CO/N=C1\\CN(c2nc3c(cc2F)c(=O)c(C(=O)O)cn3C2CC2)CC1CN.CS(=O)(=O)O", "note": "(stereo not drawn)", "NORMALIZED SGLT1 ACTIVITY (%)": 157}, {"smiles": "CC[C@H](C)[C@H](N)C(=O)N1CCC[C@H]1C(=O)N[C@H](C(=O)O)[C@@H](C)CC", "NORMALIZED SGLT1 ACTIVITY (%)": 98}, {"smiles": "CCCc1ncc(C[n+]2ccccc2C)c(N)n1.Cl.[Cl-]", "NORMALIZED SGLT1 ACTIVITY (%)": 87}, {"smiles": "CC(=O)Oc1ccc(/C=C/c2cc(OC(C)=O)cc(OC(C)=O)c2)cc1", "NORMALIZED SGLT1 ACTIVITY (%)": 222}, {"smiles": "ClC1=C(Cl)C2(Cl)C3C4C=CC(C4)C3C1(Cl)C2(Cl)Cl", "note": "(stereo not drawn)", "NORMALIZED SGLT1 ACTIVITY (%)": 96}, {"smiles": "N.N.[Cl][Pt][Cl]", "NORMALIZED SGLT1 ACTIVITY (%)": 90}, {"smiles": "CCN(CC)C(C)CN1c2ccccc2Sc2ccccc21.Cl", "note": "(stereo not drawn)", "NORMALIZED SGLT1 ACTIVITY (%)": 46}, {"smiles": "CCCCCNC(=N)N/N=C/c1c[nH]c2ccc(OC)cc12.O=C(O)/C=C\\C(=O)O", "NORMALIZED SGLT1 ACTIVITY (%)": 141}, {"smiles": "O=C(O)c1cccnc1C(=O)O", "NORMALIZED SGLT1 ACTIVITY (%)": 124}, {"smiles": "COc1ccc2ccc(=O)oc2c1", "NORMALIZED SGLT1 ACTIVITY (%)": 130}, {"smiles": "CC(C)COCC(CN(Cc1ccccc1)c1ccccc1)N1CCCC1.Cl", "note": "(stereo not drawn)", "NORMALIZED SGLT1 ACTIVITY (%)": 48}, {"smiles": "CCN(CC)CC(=O)Nc1c(C)cccc1C.Cl", "NORMALIZED SGLT1 ACTIVITY (%)": 72}, {"smiles": "Cc1cccc(CN2CCN(C(c3ccccc3)c3ccc(Cl)cc3)CC2)c1.Cl.Cl", "note": "(stereo not drawn)", "NORMALIZED SGLT1 ACTIVITY (%)": 133}, {"smiles": "Cl.Cl.NNCc1cccc(O)c1", "NORMALIZED SGLT1 ACTIVITY (%)": 149}, {"smiles": "O=C1CCCC2C3CC(CN12)[C@@H]1CCCCN1C3.[O-][Cl+3]([O-])([O-])O", "note": "(stereo partly drawn)", "NORMALIZED SGLT1 ACTIVITY (%)": 97}, {"smiles": "CNC(=O)O/N=C(/C)SC", "NORMALIZED SGLT1 ACTIVITY (%)": 76}, {"smiles": "CC1(C)CC[C@@]2(C(=O)O)C(C1)C1=CCC3[C@@]4(C)CC[C@H](O)C(C)(C)C4CC[C@@]3(C)[C@]1(C)C[C@@H]2O", "note": "(stereo partly drawn)", "NORMALIZED SGLT1 ACTIVITY (%)": -6}, {"smiles": "Cl.Cl.O=C(O)COCCN1CCN(C(c2ccccc2)c2ccc(Cl)cc2)CC1", "note": "(stereo not drawn)", "NORMALIZED SGLT1 ACTIVITY (%)": 141}, {"smiles": "CCCCCCCCCCCCCCCCOP(=O)([O-])OCC[N+](C)(C)C", "NORMALIZED SGLT1 ACTIVITY (%)": 79}, {"smiles": "CC1=C(/C=C/C(C)=C/C=C/C(C)=C/C=C/C=C(C)/C=C/C=C(C)/C=C/C(=O)[C@]2(C)C[C@@H](O)CC2(C)C)C(C)(C)C[C@H](O)C1", "NORMALIZED SGLT1 ACTIVITY (%)": 103}, {"smiles": "CC(NCCC(c1ccccc1)c1ccccc1)c1ccccc1.Cl", "note": "(stereo not drawn)", "NORMALIZED SGLT1 ACTIVITY (%)": 48}, {"smiles": "CCCCCCCCCCCCCCCC[N+](C)(C)C.[Br-]", "NORMALIZED SGLT1 ACTIVITY (%)": 19}, {"smiles": "COc1ccc2cc([C@H](C)CO)ccc2c1", "NORMALIZED SGLT1 ACTIVITY (%)": 111}, {"smiles": "COc1cc(OC)c(OC)cc1C=O", "NORMALIZED SGLT1 ACTIVITY (%)": 189}, {"smiles": "CCC1(c2ccc(N)cc2)CCC(=O)NC1=O", "note": "(stereo not drawn)", "NORMALIZED SGLT1 ACTIVITY (%)": 108}, {"smiles": "O=c1ccc2cc(O)c(O)cc2o1", "NORMALIZED SGLT1 ACTIVITY (%)": 134}, {"smiles": "CC(=O)O[C@@H]1CC(=O)[C@@]2(C)C(CC(=O)[C@]3(C)C2CC[C@@]2(C)[C@H](c4ccoc4)OC(=O)C4OC423)C1(C)C", "note": "(stereo partly drawn)", "NORMALIZED SGLT1 ACTIVITY (%)": 92}, {"smiles": "CCCCCCCCCCCCC[N+](C)(C)Cc1ccccc1.[Cl-]", "NORMALIZED SGLT1 ACTIVITY (%)": 40}, {"smiles": "Clc1ccc(C(c2ccc(Cl)cc2)C(Cl)(Cl)Cl)cc1", "NORMALIZED SGLT1 ACTIVITY (%)": 86}, {"smiles": "CCOP(=S)(OCC)Oc1ccc2c(C)c(Cl)c(=O)oc2c1", "NORMALIZED SGLT1 ACTIVITY (%)": 118}, {"smiles": "Cn1c(=O)c2c(ncn2CCCl)n(C)c1=O", "NORMALIZED SGLT1 ACTIVITY (%)": 183}, {"smiles": "CC(=O)O[C@H]1CC[C@@]2(C)C(CC[C@]3(C)C2C(=O)C=C2C4[C@@H](C)[C@H](C)CC[C@]4(C(=O)O)CC[C@]23C)C1(C)C", "note": "(stereo partly drawn)", "NORMALIZED SGLT1 ACTIVITY (%)": 37}, {"smiles": "CC1=CC(=O)C2=C(C)CC[C@@H]3[C@H](OC(=O)[C@H]3C)[C@@H]12", "NORMALIZED SGLT1 ACTIVITY (%)": 109}, {"smiles": "CCCCc1nc(Cl)c(CO)n1Cc1ccc(-c2ccccc2-c2nnn[nH]2)cc1", "NORMALIZED SGLT1 ACTIVITY (%)": 249}, {"smiles": "COc1c2ccoc2cc2oc(C)cc(=O)c12", "NORMALIZED SGLT1 ACTIVITY (%)": 165}, {"smiles": "CCOP(=S)(OCC)Oc1cc(C)nc(C(C)C)n1", "NORMALIZED SGLT1 ACTIVITY (%)": 107}, {"smiles": "Oc1c(I)cc(I)c2cccnc12", "NORMALIZED SGLT1 ACTIVITY (%)": 97}, {"smiles": "COc1ccc(C(c2ccc(OC)cc2)C(Cl)(Cl)Cl)cc1", "NORMALIZED SGLT1 ACTIVITY (%)": 42}, {"smiles": "COc1ccc2c(c1)[C@@]1(C)CC[C@@H](O)C[C@@H]1CC2", "NORMALIZED SGLT1 ACTIVITY (%)": 116}, {"smiles": "O=C(O)COc1ccc(Cl)cc1Cl", "NORMALIZED SGLT1 ACTIVITY (%)": 196}, {"smiles": "Cc1ccsc1/C=C/C1=NCCCN1C.O=C(O)CC(O)(CC(=O)O)C(=O)O", "NORMALIZED SGLT1 ACTIVITY (%)": 91}, {"smiles": "COc1ccc2[nH]cc(CCN)c2c1.Cl", "NORMALIZED SGLT1 ACTIVITY (%)": 120}, {"smiles": "CCOP(=S)(OCC)Oc1nc(Cl)c(Cl)cc1Cl", "NORMALIZED SGLT1 ACTIVITY (%)": 35}, {"smiles": "CC(CCC(=O)O)[C@H]1CCC2C3C(C[C@H](O)[C@@]21C)[C@@]1(C)CC[C@@H](O)C[C@H]1C[C@H]3O", "note": "(stereo partly drawn)", "NORMALIZED SGLT1 ACTIVITY (%)": 89}, {"smiles": "Cc1ccc(O)c(C(CCN(C(C)C)C(C)C)c2ccccc2)c1.O=C(O)C(O)C(O)C(=O)O", "note": "(stereo not drawn)", "NORMALIZED SGLT1 ACTIVITY (%)": 78}, {"smiles": "CC(=O)Oc1ccc(Cl)c2cccnc12", "NORMALIZED SGLT1 ACTIVITY (%)": 202}, {"smiles": "O=C(CCCN1CCN(c2ccccn2)CC1)c1ccc(F)cc1", "NORMALIZED SGLT1 ACTIVITY (%)": 111}, {"smiles": "N[C@H](C(=O)O)[C@@H]1CC(Cl)=NO1", "NORMALIZED SGLT1 ACTIVITY (%)": 89}, {"smiles": "CCCCCCCCCN1C[C@H](O)[C@@H](O)[C@H](O)[C@H]1CO", "NORMALIZED SGLT1 ACTIVITY (%)": 83.2}, {"smiles": "CC(=O)Nc1ccccc1", "NORMALIZED SGLT1 ACTIVITY (%)": 112}, {"smiles": "CCC(CCC(C)[C@H]1CCC2C3CC=C4C[C@@H](O)CC[C@]4(C)C3CC[C@@]21C)C(C)C", "note": "(stereo partly drawn)", "NORMALIZED SGLT1 ACTIVITY (%)": 106}, {"smiles": "COc1cc2ccc(=O)oc2c(O)c1O", "NORMALIZED SGLT1 ACTIVITY (%)": 142}, {"smiles": "CC1(C)S[C@@H]2[C@H](NC(=O)Cc3ccccc3)C(=O)N2[C@H]1C(=O)[O-].[K+]", "NORMALIZED SGLT1 ACTIVITY (%)": 115}, {"smiles": "COc1cc2c(cc1OC)C1C(=O)c3c(O)cc4c(c3OC1CO2)C=CC(C)(C)O4", "note": "(stereo not drawn)", "NORMALIZED SGLT1 ACTIVITY (%)": 283}, {"smiles": "CN1CCCN=C1COC(=O)C(O)(c1ccccc1)C1CCCCC1.Cl", "note": "(stereo not drawn)", "NORMALIZED SGLT1 ACTIVITY (%)": 43}, {"smiles": "COc1ccc(C(=O)c2ccccc2O)c(O)c1", "NORMALIZED SGLT1 ACTIVITY (%)": 111}, {"smiles": "C#CCCCCCCCCCCCC(O)CC(O)COC(C)=O.C=CCCCCCCCCCCCC(O)CC(O)COC(C)=O", "note": "(stereo not drawn)", "NORMALIZED SGLT1 ACTIVITY (%)": 197}, {"smiles": "C/C=C(\\C)C(=O)O[C@@H]1c2c(ccc3ccc(=O)oc23)OC(C)(C)[C@@H]1OC(C)=O", "NORMALIZED SGLT1 ACTIVITY (%)": 5}, {"smiles": "CC(C)[N+]1(C)C2CC[C@@H]1C[C@@H](OC(=O)C(CO)c1ccccc1)C2.[Br-]", "note": "(stereo partly drawn)", "NORMALIZED SGLT1 ACTIVITY (%)": 83}, {"smiles": "O=c1c(O)cccc2cc(O)c(O)c(O)c12", "NORMALIZED SGLT1 ACTIVITY (%)": 137}, {"smiles": "CN1CCc2c(c3ccccc3n2Cc2ccccc2)C1.O=S(=O)(O)c1cccc2c(S(=O)(=O)O)cccc12", "NORMALIZED SGLT1 ACTIVITY (%)": 69}]}]}
